Results on 104 compounds are retold here after PubChem BioAssay AID623911 (Vanderbilt High Throughput Screening Facility, 2012).

Screen size: about 2,100 compounds; about 770 (37%) were called active.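 How the source made its calls: active means by-eye trace score of 1 for enhancers or -1 for inhibitors, so actives lie on both sides (some results past the limit were not filed as active); inactive means score 0, or 3 fluorescent, or 4 baseline rise.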 Some of the results follow.

Sequence of G protein-activated inward rectifier potassium channel 2 (Homo sapiens) + G protein-activated inward rectifier potassium channel 1 (Homo sapiens) (P48051 whole entry, looked up): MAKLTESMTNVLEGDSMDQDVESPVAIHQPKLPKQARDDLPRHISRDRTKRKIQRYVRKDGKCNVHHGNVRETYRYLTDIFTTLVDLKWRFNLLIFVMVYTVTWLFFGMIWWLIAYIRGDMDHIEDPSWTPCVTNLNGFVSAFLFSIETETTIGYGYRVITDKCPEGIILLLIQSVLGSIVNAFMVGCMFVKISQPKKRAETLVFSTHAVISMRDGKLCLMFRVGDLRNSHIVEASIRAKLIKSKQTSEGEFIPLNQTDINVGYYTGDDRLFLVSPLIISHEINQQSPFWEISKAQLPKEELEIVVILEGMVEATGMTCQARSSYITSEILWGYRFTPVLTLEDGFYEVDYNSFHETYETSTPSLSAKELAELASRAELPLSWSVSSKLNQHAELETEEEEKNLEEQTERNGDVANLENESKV
Sequence of G protein-activated inward rectifier potassium channel 2 (Homo sapiens) + G protein-activated inward rectifier potassium channel 1 (Homo sapiens) (P48549 whole entry, looked up): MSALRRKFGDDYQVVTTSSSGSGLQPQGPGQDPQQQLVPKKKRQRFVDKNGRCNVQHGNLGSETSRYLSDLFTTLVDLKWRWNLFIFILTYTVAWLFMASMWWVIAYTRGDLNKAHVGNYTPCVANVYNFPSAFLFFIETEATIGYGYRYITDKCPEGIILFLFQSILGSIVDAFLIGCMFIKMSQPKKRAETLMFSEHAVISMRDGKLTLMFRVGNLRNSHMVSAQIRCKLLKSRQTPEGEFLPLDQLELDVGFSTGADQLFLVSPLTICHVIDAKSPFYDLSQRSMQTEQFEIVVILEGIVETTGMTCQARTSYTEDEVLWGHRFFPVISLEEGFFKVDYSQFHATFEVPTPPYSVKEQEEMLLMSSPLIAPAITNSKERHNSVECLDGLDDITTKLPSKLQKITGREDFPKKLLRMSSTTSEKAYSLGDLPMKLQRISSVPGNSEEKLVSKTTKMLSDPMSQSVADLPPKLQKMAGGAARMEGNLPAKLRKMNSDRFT

This assay has as its target G protein-activated inward rectifier potassium channel 2 (Homo sapiens) + G protein-activated inward rectifier potassium channel 1 (Homo sapiens) (UniProt P48051+P48549). In words: GIRK1/2 thallium flux modulators, retest, confirmation, cell-based, HEK293 rmGlu8/hGIRK1/2, FluoZin-2 (AID 623911). To be noted: HEK293 rmGlu8/hGIRK1/2, thallium flux FluoZin-2; actives lie on both sides; glutamate co-added at its EC20 level.
For `O=C(NC(=S)Nc1ccc(N2CCOCC2)cc1)c1cccc(Cl)c1`, the manual score is 0.5 (inactive).

`Cc1cc(/C=c2/sc3nc4ccccc4n3c2=O)c(C)n1-c1ccccn1`: the manual score was 0 (inactive).

In the case of `O=C(NC(Nc1nc2ccc([N+](=O)[O-])cc2s1)(C(F)(F)F)C(F)(F)F)c1ccccc1Cl`, the manual score was 0 (inactive).

Take `CCc1ccc2nc(NC(=O)c3cc(C)on3)sc2c1`: the manual score was 1 (active).

As for `Cc1cccc(OCc2nnc(SCC(=O)N3CCc4ccccc43)n2C)c1`, the manual score is 0 (inactive).

On to `CC(C)CCn1c(SCC#N)nc2c(sc3ccccc32)c1=O`, for which the manual score is 0 (inactive).

As to `CCN(c1ccc2c(c1)OCO2)S(=O)(=O)c1cc(Br)cc2c1N(C(=O)C1CC1)CC2`, the manual score is -1 (active).

As for `Cc1cccc(/C=c2\s/c(=C\C(=O)C(C)(C)C)[nH]c2=O)c1`, the manual score was 0 (inactive).

Regarding `Cc1ccc2nc(NC(=S)NC(=O)c3cccs3)sc2c1`, the manual score was 0 (inactive).

On to `O=C(NCCSc1c[nH]c2ccccc12)c1ccco1`, for which the manual score is 0 (inactive).

Take `Cc1ccc(NC(=O)CSC(N)=O)cc1Cl`: the manual score was 1 (active).

Turning to `O=c1c2ccccc2nc(SCc2cn3ccsc3n2)n1-c1ccc(F)cc1`, the manual score is 0 (inactive).

Take `CCC(C)NC(=O)CSc1nc2ccccc2c(=O)n1Cc1ccc(OC)cc1` (centres undefined): the manual score was 0 (inactive).

In the case of `Cc1oc(-c2cccc(Cl)c2)nc1CN1CCCC(C(=O)NCc2ccco2)C1` (centres undefined), the manual score is -1 (active).

`COC(=O)c1ccc(CSc2nc3c(c(=O)n2-c2ccc(F)cc2)SCC3)o1`: the manual score is 0 (inactive).

Turning to `CCCc1ccc(OCC(=O)NNC(=S)NC(=O)c2ccco2)cc1`, the manual score is 1 (active).

For `Nc1c(-c2ccccc2)cnn1-c1ccc(C(=O)O)cc1`, the manual score was 0 (inactive).

Take `O=C(NC(=S)Nc1cccc(Cl)c1N1CCCCC1)c1ccco1`: the manual score was 0 (inactive).

As to `CCOC(=O)CSC1=C(C#N)C(=O)NC(c2ccc(OC)c(OC)c2)S1` (centres undefined), the manual score was 0 (inactive).

As to `Cc1cc(NC(=O)COc2ccc(Cl)cc2Cl)n(-c2ccccc2)n1`, the manual score was 1 (active).

For `COc1cc(C)nc(N(Cc2ccccc2)S(=O)(=O)c2ccccc2)n1`, the manual score is -1 (active).

Regarding `O=C(NN=C(Cc1ccccc1)Cc1ccccc1)c1ccc(F)cc1`, the manual score was 1 (active).

`Cc1ccc(NC(=S)c2nc3ccccc3[nH]2)c(C)c1`: the manual score is 1 (active).

Consider `CCOc1ccccc1NC(=O)CSc1nnc(-c2ccco2)n1Cc1ccco1`, for which the manual score is 0 (inactive).

Turning to `CC(C)(C)C1CCC2(CC1)Nc1cccc3cccc(c13)N2`, the manual score is 0 (inactive).

With `CN(c1ccccc1)S(=O)(=O)c1ccc(NC(=S)NC(=O)c2ccccc2)cc1`, the manual score is 0 (inactive).

Regarding `CCCCn1c(SCC(=O)Nc2ccc(OC)cc2)nc2ccc(N3CCOCC3)cc2c1=O`, the manual score is 0 (inactive).

For `Cc1ccc(NC(=O)CSc2nnc(CCNC(=O)OC(C)(C)C)o2)c(C)c1`, the manual score is 0 (inactive).

`Fc1ccccc1NC(=S)NN(Cc1ccccc1)c1ccccc1`: the manual score was -1 (active).

In the case of `O=C(NNC(=O)c1sccc1-n1cccc1)c1ccc(Cl)cc1`, the manual score is 1 (active).

`COC(=O)c1ccc(NC(=S)NC(=O)c2cc(-c3ccccc3)nc3ccccc23)cc1`: the manual score is 0 (inactive).

As for `O=C(NC(=S)Nc1ccc(N2CCOCC2)cc1)c1ccco1`, the manual score was 0 (inactive).

For the compound `Fc1ccc2nc(Nc3nc4c(F)cc(F)cc4s3)sc2c1`, the manual score is 0 (inactive).

For the compound `NC(=O)c1ccc(Cc2ncc(C(F)(F)F)cc2Cl)s1`, the manual score was 0 (inactive).

`Cc1noc(C)c1S(=O)(=O)N1CCC(Cc2ccccc2)CC1`: the manual score is 0 (inactive).

Take `COc1ccc(/C=N\NC(=S)SCN2C(=O)C3CCC(C)(C2=O)C3(C)C)cc1` (centres undefined): the manual score was 1 (active).

As to `CCCC(=O)NC(c1cccs1)c1cc([N+](=O)[O-])c2cccnc2c1O` (centres undefined), the manual score was 0 (inactive).

Regarding `C=CCN(CC=C)C(=S)NC(=O)c1ccc([N+](=O)[O-])cc1`, the manual score was 1 (active).

With `CCc1cccc(CC)c1-n1c(SCC(=O)N2CCc3ccccc3C2)nnc1-c1cccnc1`, the manual score was -1 (active).

Consider `CC1CCc2c(sc(NC(=O)C(=O)NCc3ccco3)c2C#N)C1` (centres undefined), for which the manual score is 0 (inactive).

Consider `CCc1ccccc1N(C)C(=O)CCc1nc(-c2ccc(C)cc2)no1`, for which the manual score was -1 (active).

Turning to `CC1=C(C)C(c2ccccc2)NC(=S)N1` (centres undefined), the manual score was 0 (inactive).

`COc1ccccc1NC(=O)C(=O)NNC(=O)c1ccco1`: the manual score was 1 (active).

As for `COc1ccc(C(C)N2CC34C=CC(O3)C(C(=O)OCC(C)C)C4C2=O)cc1` (centres undefined), the manual score was 0 (inactive).

With `CCOC(=O)c1c(C)[nH]c2c1cc(O)c1ccccc12`, the manual score was 0 (inactive).

For `CSc1cccc(NC(=O)CN(c2ccc(C)cc2C)S(C)(=O)=O)c1`, the manual score is 1 (active).

Consider `O=C(N/N=C(\c1ccccc1)c1cccnc1)C(O)(c1ccccc1)c1ccccc1`, for which the manual score is -1 (active).

In the case of `Cc1c(NC(=S)NC(NC(=O)CC(C)C)C(Cl)(Cl)Cl)c(=O)n(-c2ccccc2)n1C` (centres undefined), the manual score was 0 (inactive).

For the compound `CC(/C=C/c1ccccc1)=N/NC(=O)c1cc([N+](=O)[O-])cc([N+](=O)[O-])c1`, the manual score was 0 (inactive).

Regarding `CCCc1nc2ccccc2c(=O)n1/N=C/c1c(C)[nH]n(-c2ccc(C)cc2)c1=O`, the manual score is 1 (active).

As to `CCCC(=O)Nc1ccccc1N1CCN(C(=O)c2ccccc2)CC1`, the manual score is -0.5 (inactive).

For the compound `COc1ccccc1N1CCN(Cc2cc(Br)c(O)c3ncccc23)CC1`, the manual score is 0.5 (inactive).

Regarding `C=CCn1c(=S)[nH]c2ccc(Br)cc2c1=O`, the manual score was 1 (active).

Take `CCOC(=O)c1c(NS(=O)(=O)Cc2ccccc2)sc2c1CCCC2`: the manual score was 1 (active).

With `COc1cc(NC(=O)Cn2nnc(-c3ccccc3N)n2)cc(OC)c1`, the manual score was 1 (active).

With `CC(=O)C1=C(C)NC(SCC(=O)c2ccc(Cl)cc2Cl)=C(C#N)C1c1ccco1` (centres undefined), the manual score is -1 (active).

As to `O=C1NC(=O)/C(=C\c2ccccc2Oc2ccc(F)c(F)c2)S1`, the manual score was 0 (inactive).

`O=c1c2ccccc2[nH]c(=S)n1C1CCCCC1`: the manual score is 0 (inactive).

On to `Cc1ccc(CSc2ncnc3c2cnn3-c2ccc(C)cc2)cc1`, for which the manual score was 1 (active).

For `CC(C)CNC(=S)NC(=O)c1ccccc1Cl`, the manual score was 0 (inactive).

As to `Cc1ccc(/C=N/n2c(COc3ccccc3)n[nH]c2=S)s1`, the manual score is 0 (inactive).

On to `CN=C(C)C1=C(O)C(C(=O)OC)C(C)(C)CC1=O` (centres undefined), for which the manual score is 0 (inactive).

Consider `COC(=O)c1sccc1NC(=O)CSc1ccccc1NS(=O)(=O)c1ccccc1Cl`, for which the manual score is 0 (inactive).

As to `CN(C)CCCN1C(=O)c2oc3ccccc3c(=O)c2C1c1cccs1` (centres undefined), the manual score is 0 (inactive).

In the case of `CS(=O)(=O)Nc1ccc(C2=NN(C(=O)C3CCCCC3)C(c3cccs3)C2)cc1` (centres undefined), the manual score is -0.5 (inactive).

For `Cc1ccccc1NC(=S)NC(=O)c1cc(-c2ccccc2)nc2ccccc12`, the manual score is 0 (inactive).

Take `Cc1csc(NC(=S)Nc2cccc(Cl)c2)n1`: the manual score was 1 (active).

In the case of `CN1CCN(C(=S)NC(=O)/C=C/c2cccc3ccccc23)CC1`, the manual score was 0 (inactive).

Regarding `CCCn1c(C)cc(/C=C(\C#N)C(=O)OCC(=O)Nc2cccc(OC)c2)c1C`, the manual score is 1 (active).

As for `CCc1nnc(NC(=O)CSc2nnc(C3CCCCC3)n2-c2cccc(Cl)c2)s1`, the manual score is 0 (inactive).

Take `O=C(COc1c(Br)cc(Br)c2cccnc12)N1CCc2ccccc2C1`: the manual score is 0 (inactive).

Take `O=C(NC(=S)N1CCCc2ccccc21)c1ccccc1`: the manual score is 1 (active).

On to `O=C(CSc1ccccc1)N(c1ccc(Br)cc1)c1nccs1`, for which the manual score was 0 (inactive).

As to `CCOC(=O)Cn1c(=N)n(CCOc2cccc(C)c2)c2ccccc21`, the manual score is -1 (active).

Turning to `CC1(c2ccccc2)CC(C)(C)N2C(=O)/C(=C3\SC(=S)NC3=O)c3cccc1c32` (centres undefined), the manual score was 0 (inactive).

`CCCCCCCC1CC(CSC(=N)N)OC1=O` (centres undefined): the manual score was -1 (active).

Take `O=C(NCc1cccs1)c1cccnc1C(=O)O`: the manual score was 0 (inactive).

Take `O=C(c1ccco1)N1CCN(c2ncnc3scc(-c4cccs4)c23)CC1`: the manual score is -1 (active).

On to `COc1ccc(C2=Nn3c(nnc3C3CCCCC3)SC2)cc1OC`, for which the manual score was 0 (inactive).

Take `CCN(CC)C(=O)CSc1nnc(NC(=O)CCc2ccccc2)s1`: the manual score is 0 (inactive).

Take `COc1cccc(C(=O)NC(=S)N2CCN(c3ccc(C(F)(F)F)cc3[N+](=O)[O-])CC2)c1`: the manual score was 0.5 (inactive).

In the case of `CC(C)COc1ccc(Cc2cnc(N)nc2N)cc1`, the manual score is 0 (inactive).

On to `COc1cc(C)ccc1OCCOc1cc(C)ccc1Cl`, for which the manual score was 0 (inactive).

Consider `COc1ccc(-n2nnnc2SCC(=O)N2CCOCC2)cc1`, for which the manual score is -0.5 (inactive).

Take `COc1ccc(S(=O)(=O)N(CC(=O)N2CCN(c3ccccc3)CC2)c2ccccc2)cc1`: the manual score was 0 (inactive).

For the compound `O=C(Nc1ccc(-c2nc3ccccc3o2)cc1)c1cc(-n2cnnc2)ccc1Cl`, the manual score is 0 (inactive).

Turning to `COc1ccc(CO/N=C/c2c(C)[nH]c(=O)[nH]c2=O)cc1`, the manual score is 0 (inactive).

`Cc1cccc(N=C2NC(=O)/C(=C/C=C/c3ccco3)S2)c1C`: the manual score was 1 (active).

Turning to `CC1CCN(c2c([N+](=O)[O-])c(=O)oc3ccccc23)CC1`, the manual score is 0 (inactive).

For `CCOc1ccc(-c2nc(-c3ccc(OC)c(OC)c3)no2)cc1OCC`, the manual score was 0 (inactive).

As to `Fc1cccc(C2NN=C(c3ccccc3)S2)c1` (centres undefined), the manual score is 1 (active).

For the compound `COc1ccc2nc(NC(=S)N(C)C)sc2c1`, the manual score is 1 (active).

As for `CC1=C(C(=O)OCC2CCCO2)C(c2ccc(C)o2)C2=C(CC(c3ccc(F)cc3)CC2=O)N1` (centres undefined), the manual score was -1 (active).

Consider `Cc1ccccc1CNS(=O)(=O)c1ccc2c(c1)OCCO2`, for which the manual score is -1 (active).

With `Cc1c(Cl)cccc1NC(=S)/C(=C(\[O-])c1ccc(Cl)s1)[n+]1ccccc1`, the manual score is 0 (inactive).

On to `COC(=O)c1c(NC(=S)NC(=O)c2ccco2)sc2c1CCCC2`, for which the manual score is 0 (inactive).

`CC(C)CN(C(=O)COC(=O)Cc1n[nH]c(=O)c2ccccc12)C1CCS(=O)(=O)C1` (centres undefined): the manual score was 0 (inactive).

As to `Cc1ccc(CC(=O)N2CCN(c3cccc(C(F)(F)F)c3)CC2)cc1`, the manual score is 1 (active).

In the case of `O=C(CN1C(=O)c2ccccc2C1=O)Nc1sc2c(c1C(=O)NCC1CCCO1)CCC2` (centres undefined), the manual score is 0 (inactive).

With `CCC(=O)n1nc(-c2cccnc2)nc1NCc1ccc(OC)cc1`, the manual score was 0 (inactive).

In the case of `COc1ccc(N/C(C)=C2/C(=O)C(=O)N(CCO)C2c2ccc(Br)cc2)cc1` (centres undefined), the manual score is 0 (inactive).

On to `CC(C)(C)c1ccc(C(=O)NC(=S)Nc2nc3c(s2)CCCC3)cc1`, for which the manual score is 0 (inactive).

As to `Cc1ccccc1-n1c(SCc2ccccn2)nc2n[nH]c(C)c2c1=N`, the manual score was 0 (inactive).

With `CCC(=O)Nc1nc2ccc3nc(C)sc3c2s1`, the manual score was 0 (inactive).
